Our source for the Potency values is PubChem BioAssay (Tox21).

Values joined by “and” are separate entries in the source; they are usually repeats but may differ in a detail not shown here. Identical values can stand only once. Records with an inconclusive call do not appear. A call without a number means that no potency is given here. Active and inactive are the calls of the source. Calls come from the whole dose curve; as a rule, active = well fitted cell-killing curve with a large enough effect in the repeat runs; inconclusive = weak or mixed curves, or effect the other way; inactive = flat fitted curve, though single readings scatter.
Potency is the fitted concentration of half-maximal effect.

This experiment is described as follows: qHTS assay to identify small molecule antagonists of the constitutive androstane receptor (CAR) signaling pathway - cell viability counter screen (AID 1224837). Note: nearly all actives have a fitted effect of over 45% in size. Particulars: HepG2-CYP2B6-hCAR viability, CellTiter-Fluor, 23 h, co-treated with 50 nM CITCO; series mostly up to 92.4 µM. The source says:
National Center for Advancing Translational Sciences [NCATS]
NIH Chemical Genomics Center [NCGC]
U.S. Environmental Protection Agency [EPA]
National Institutes of Environmental Health Sciences [NIEHS]
National Toxicology Program [NTP]
U.S. Food and Drug Administration [FDA]
The constitutive androstane receptor (CAR) is a nuclear receptor which regulates multiple drug metabolizing enzymes (DMEs) and transporters. Activating CAR will generally increase the transcription and subsequent translation of CYP2B6 and CYP3A4. These two DMEs represent about 50% of the drug metabolizing potential in the body. When CAR is deactivated, the metabolizing potential in the body will decrease, subsequently increasing the toxicity in the body or lowering the therapeutic potential of a pro-drug. Recently, there have also been studies performed indicating CARs role in energy metabolism and cancer therapy. Therefore, inhibiting CARs activity could have a potential effect on diabetes and cancer. Identifying environmental toxins and compounds which modulate CAR, through the use of the Tox21 10K compound collection, will be an important step in determining the toxicity and potential therapeutic effects these factors will have on the human body. To differentiate true CAR antagonists from cytotoxic substances, the assay is multiplexed with a cell viability assay.
Tox21 Assay Protocol Summary:
A double-stable (hCAR and CYP2B6-2.2kb) transfected cell line, derived from human hepatoma (HepG2) cells, was utilized for the duration of the quantitative high-throughput screens. The HepG2-CYP2B6-hCAR cells were dispensed at 2500 cells/4 uL/well in 1536-well white solid bottom plates using a Multidrop Combi. After the assay plates were incubated at 37 C/5% CO2 for 4 hrs, 23 nL of compounds at 15 concentrations (from 5-48 columns) or positive control (from 1 to 4 columns) were transferred to the assay plates using a Pintool station. One uL of CITCO (final concentration = 50 nM) was added, using a Flying Reagent Dispenser, inside each well. After a 23 hr incubation period at 37 C/5% CO2, 1 uL of CellTiter-Fluor reagent was added into each well of the assay plates using a Flying Reagent Dispenser. The fluorescence intensity in the plates was then measured using a ViewLux plate reader.
On the technique in general: qHTS replaces the single test concentration by a dilution series.
In the case of `ClCc1ccccc1CCl`, the Potency entry was “inactive”.

In the case of `S=C(SSC(=S)N1CCCCC1)N1CCCCC1`, the Potency is 0.335 µM (active).

On to `CCOP(=S)(OCC)SCS(=O)(=O)CC`, for which the Potency entry is “inactive”.

With `CN(CCCC(=O)c1cccnc1)N=O`, the Potency result is “inactive”.

On to `CN(C)CCc1c[nH]c2ccc(O)cc12`, for which the Potency result is “inactive”.

Take `CCOc1cc(C(C)(C)C)ccc1C1COC(c2c(F)cccc2F)=N1` (stereo not given): the Potency result was “inactive”.

Turning to `CC(C)CBr`, the Potency entry was “inactive”.

For the compound `CCOP(=S)(OCC)OC(Cl)C(Cl)(Cl)Cl` (stereo not given), the Potency entry was “inactive”.

For `CN(C)C1CSSSC1`, the Potency entry is “inactive”.

For the compound `O=C(CCl)Nc1ccccc1`, the Potency is 48.6 µM (active).

As to `N#CSCSC#N`, the Potency was 27.9 µM (active) and 27 µM (active).

`O=C(O)COc1nc(Cl)c(Cl)cc1Cl`: the Potency result is “inactive”.

For `Fc1cccc(Cl)c1CCl`, the Potency result is “inactive”.

As for `ClC(Cl)=C(c1ccc(Cl)cc1)c1ccc(Cl)cc1`, the Potency result is “inactive”.

Turning to `Cc1cc(C)c(C2=C(OC(=O)CC(C)(C)C)C3(CCCC3)OC2=O)c(C)c1`, the Potency entry was “inactive”.

For `Clc1ccc(C(Cl)(Cl)Cl)c(Cl)c1`, the Potency result is “inactive”.

For the compound `Cn1[nH]nnc1=S`, the Potency entry was “inactive”.

In the case of `Cn1cc(C2=C(c3cn(C4CCN(Cc5ccccn5)CC4)c4ccccc34)C(=O)NC2=O)c2ccccc21`, the Potency entry was “inactive”.

Take `Oc1ccc(C(=C(Cl)Cl)c2ccc(O)cc2)cc1`: the Potency entry was “inactive”.

On to `COc1ccc([N+](=O)[O-])cc1O`, for which the Potency result was “inactive”.

Regarding `C[CH2][Hg][N]1C(=O)C2C(C1=O)C1(Cl)C(Cl)=C(Cl)C2(Cl)C1(Cl)Cl` (stereo not given), the Potency is 13 µM (active).

Turning to `CCSC(C)CC1CC(=O)C(/C(CC)=N/OC/C=C/Cl)=C(O)C1` (stereo not given), the Potency result is “inactive”.

On to `CCOC(=O)C1(c2ccccc2)CCN(CCC(C#N)(c2ccccc2)c2ccccc2)CC1`, for which the Potency entry was “inactive”.

As to `CC(C)CCCCCOC(=O)c1ccccc1C(=O)OCCCCCC(C)C`, the Potency result was “inactive”.

`N#Cc1ccc(O)cc1`: the Potency result was “inactive”.

Consider `COC(=O)N(C(=O)N1COC2(C(=O)OC)Cc3cc(Cl)ccc3C2=N1)c1ccc(OC(F)(F)F)cc1` (stereo not given), for which the Potency result is “inactive”.

In the case of `c1ccc2c(c1)OCC(C1=NCCN1)O2` (stereo not given), the Potency was 29.8 µM (active).

As to `C=COCCCl`, the Potency result is “inactive”.

In the case of `c1ccc(OCC2CO2)cc1` (stereo not given), the Potency result was “inactive”.

As to `O=[N+]([O-])c1cc(C(F)(F)F)c(Cl)c([N+](=O)[O-])c1Cl`, the Potency is 27.3 µM (active).

As to `c1ccc2c(c1)[nH]c1cnccc12`, the Potency entry was “inactive”.

With `BrCC(Br)c1ccccc1` (stereo not given), the Potency entry was “inactive”.

On to `CCOP(=S)(OCC)SCCS(=O)(=O)CC`, for which the Potency entry was “inactive”.

Consider `C[C@H]1CC[C@@H]2[C@@H](C)[C@H]3[C@H](C[C@H]4[C@@H]5CC=C6CC(O[C@@H]7O[C@H](CO)[C@H](O)[C@H](O[C@@H]8O[C@H](CO)[C@@H](O)[C@H](O)[C@H]8O)[C@H]7O[C@H]7O[C@@H](C)[C@H](O)[C@@H](O)[C@H]7O)CC[C@]6(C)[C@H]5CC[C@]34C)N2C1` (stereo not given in full), for which the Potency is 22.4 µM (active).

As for `O=C(CBr)c1ccc(O)cc1`, the Potency result was “inactive”.

For the compound `CCC(C)(C)C(=O)OC1=C(c2ccc(Cl)cc2Cl)C(=O)OC12CCCCC2`, the Potency entry is “inactive”.

Turning to `O=c1[nH]c2ccccc2n1C1CCN(CCCC(c2ccc(F)cc2)c2ccc(F)cc2)CC1`, the Potency is 54.5 µM (active).

Regarding `CC(=O)c1ccc(-c2ccccc2)cc1`, the Potency result is “inactive”.

`O=C1NCN(c2ccccc2)C12CCN(CC1COc3ccccc3O1)CC2` (stereo not given): the Potency result is “inactive”.

In the case of `CCCCCCCCCCCCBr`, the Potency entry is “inactive”.
